# Screening data (PubChem)
# CHT inh – inhibitors of human choline transporter CHT; AID 488975; 310,000 compounds, 0.86% hits; Q9GZV3; CHT-expressing cells, membrane potential dye, choline response; hits give low values; B-score at 10 µM;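 active means B-score over 3 SD under the library average, and starting fluorescence ratio not unusually high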;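 further: choline stimulus applied at its EC90 after an EC20 pre-addition; B-score computed on integrated fluorescence ratio after choline addition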
# Target sequence (Q9GZV3 whole entry, looked up): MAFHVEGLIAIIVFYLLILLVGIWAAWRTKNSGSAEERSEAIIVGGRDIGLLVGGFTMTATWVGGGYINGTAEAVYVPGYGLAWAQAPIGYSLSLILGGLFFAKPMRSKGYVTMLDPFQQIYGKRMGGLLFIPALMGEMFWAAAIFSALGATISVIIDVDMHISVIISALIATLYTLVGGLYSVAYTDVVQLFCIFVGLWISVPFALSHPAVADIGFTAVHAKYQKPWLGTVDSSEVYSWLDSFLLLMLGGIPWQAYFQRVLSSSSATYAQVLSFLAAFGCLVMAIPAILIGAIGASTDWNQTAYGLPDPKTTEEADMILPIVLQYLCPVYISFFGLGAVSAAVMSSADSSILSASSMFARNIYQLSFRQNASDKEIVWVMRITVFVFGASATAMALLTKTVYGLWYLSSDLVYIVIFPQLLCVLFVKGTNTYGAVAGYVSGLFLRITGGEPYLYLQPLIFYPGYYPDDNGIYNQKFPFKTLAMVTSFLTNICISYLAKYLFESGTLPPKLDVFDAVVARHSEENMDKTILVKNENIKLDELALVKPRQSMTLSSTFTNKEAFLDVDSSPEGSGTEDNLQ
# SUMO Mot1 rescue – inhibitors of SUMOylation pathway: yeast Mot1-301 growth rescue | S. cerevisiae Mot1-301 growth rescue, ATP luminescence, 38.5C; percent above DMSO median, 100 means doubled | AID 2716 | growth rescue, % at 18.8 µM | 320,000 compounds, 1% hits;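 active means every valid replicate shows activation above 250% relative to neutral control wells; inactive means the rest, any valid replicate at or below 250%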;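 further: OY570 slx delta 5 strain wells were the positive control but not used for scaling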
# CHT PAM – allosteric activators of human choline transporter CHT. CHT-expressing cells, membrane potential dye, choline EC20; hits give high values; LV-AA mutant CHT in HEK293 cells. B-score at 10 µM. 310,000 compounds, 0.49% hits. Q9GZV3;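 active means initial fluorescence not abnormally high and integrated response B-score, plate-corrected, over 3 SD above library mean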
# MEKK3 PB1 HTS – modulators (inhibitors or enhancers) of MEK5 binding to human MEKK3 PB1 domain | Q99759 | binding response (% of control), % at 10 µM | 290,000 compounds, 1.4% hits | bead-based flow cytometry, Alexa488-MEK5 binding to MEKK3; actives lie on both sides; 0 = blocked by unlabeled MEK5, 100 = vehicle;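 active means binding response more than 3 SD above or below the average of its plate-row segment, actives on both sides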;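 further: Alexa488 bead fluorescence after subtracting the streptavidin-only scavenger bead signal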
# MEKK2wt PB1 HTS – raises or lowers MEK5 binding to wildtype human MEKK2 PB1 domain. 290,000 compounds, 1.1% hits. binding response (% of control), % at 10 µM. bead flow cytometry, Alexa488-MEK5 binding to MEKK2 WT; actives lie on both sides. Q9Y2U5; in the data active means binding response below about 67% or above about 130%
# MEKK2mut PB1 HTS – signal of MEK5 binding to mutant human MEKK2 PB1 domain; AID 1530; percent response, % at 10 µM; bead flow cytometry, Alexa488-MEK5 binding to MEKK2 mutant; 290,000 compounds, 0.35% hits; in the data active means percent response above about 24%, passing the limit was not always enough
# CHT act confirm – human CHT activation, confirmatory screen. shares compounds with CHT PAM. CHT-expressing cells, membrane potential dye fluorescence (FDSS); % of choline EC20–EC90 response window; HEK293 expressing CHT LV-AA mutant; choline added at its EC20. activation, % at 10 µM. 2,500 compounds, 91% hits. AID 504833;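 active means primary screen active, with duplicate mean activation above negative control mean plus 3 SD, cut at about 11% in these data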
# HEK293 MP dye – activity in parental HEK293 cells lacking CHT. shares compounds with CHT PAM. membrane potential dye fluorescence (FDSS); measured after EC20 choline addition. ratio readout change at 10 µM, hits read low. 2,500 compounds, 62% hits;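 active means duplicate-averaged ratio beyond 3 SD from buffer wells, up or down, though filed actives are nearly all decreases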
# * marks the source's active call; other numbers are inactive results; i = inactive; . = not tested or not shown. Compounds with a hit are over-represented: about 4.1% of the library has one in this group of screens.
SMILES,CHT inh,SUMO Mot1 rescue,CHT PAM,MEKK3 PB1 HTS,MEKK2wt PB1 HTS,MEKK2mut PB1 HTS,CHT act confirm,HEK293 MP dye
CC(C)N1CCc2c(sc(N)c2C#N)C1,i,-10,6.4*,90,2.0*,23,43*,-36*
O=[N+]([O-])c1ccc(N/N=C/C=C/c2ccco2)cc1,i,32,8.1*,.,.,.,12*,i
CN(C)c1ccc(Nc2nc(N)c3ccccc3n2)cc1,i,-67,7.4*,106,124,8,49*,-75*
CCOC(=O)c1cc(C(C)=O)c(=O)[nH]c1C,i,482,i,106,98,0,.,.
CCCC(CCC)C(=O)Nc1ccc2c(c1)N(C(=O)CN1CCN(C)CC1)c1ccccc1CC2,i,-7,6.7*,93,98,-6,29*,i
O=C(O[C@@H](C(=O)O)[C@@H](OC(=O)c1ccccc1)C(=O)O)c1ccccc1,.,-3,.,.,.,.,.,.
CCN1CCN(C(=S)Nc2ccc3nc(N4CCN(CC)CC4)cc(C)c3c2)CC1,i,-2,i,106,106,3,27*,-37*
CCN1CCN(c2nc3c(c(=O)[nH]c(=O)n3C)n2CCCc2ccccc2)CC1,i,168,i,91,91,-8,33*,-54*
CCOC(=O)c1c(CNc2ccncc2)n(C)c2cc(Br)c(O)cc12,i,-17,11*,106,112,2,52*,-51*
Cc1ccc(Oc2ccccc2NC(=O)CSCC(=O)Nc2cc(C)on2)cc1,i,0,i,.,.,.,0,i
CC(=O)c1cccc(NC(=O)NC2CC(=O)N(c3ccc4c(c3)OCCO4)C2)c1 (configuration not stated),i,5,i,.,.,.,.,.
CCOc1ccc(Nc2cc(C)nc3ccc(C)cc23)cc1,i,-7,i,.,.,.,35*,-47*
Cc1ccccc1COCCN1CCN(S(=O)(=O)c2ccccc2)CCC1=O,i,-24,i,97,101,-5,.,.
N#Cc1c(NC(=O)CCn2cnc3ccccc3c2=O)oc(-c2ccccc2)c1-c1ccccc1,i,9,i,110,113,13,5,i
Cc1ccc(NC(=O)C/C(N)=N/O)cc1C,i,11,i,99,100,-4,.,.
CCNc1nc(-c2ccc(OC(F)F)cc2)c(C)s1,i,-8,i,66,60,-33,.,.
Clc1ccc(-c2c[n+]3c(n2-c2ccccc2)SCC3)cc1,i,-2,i,101,100,-4,43*,-28*
CCCCN(C)CCn1c(=S)[nH]c2ccc(N3CCOCC3)cc2c1=O,i,.,i,99,101,1,.,.
Cc1cc(=O)n2c3ccccc3n(CC(O)CN3CCCCC3)c2c1C#N (configuration not stated),i,-3,7.3*,101,101,2,27*,-44*
CC(C)c1cc(=O)[nH]c(N2CCN(Cc3ccc4c(c3)OCO4)CC2)n1,i,-19,i,98,97,3,.,.
O=C(COC(=O)c1ccccn1)Nc1nc(-c2cccc([N+](=O)[O-])c2)cs1,i,-15,i,99,93,-2,.,.
Brc1c(-c2ccc3c(c2)OCO3)nc2ncccn12,i,-4,6.3*,99,99,0,45*,-46*
